Among the data in PubChem BioAssay (NCI) are growth inhibition values, retold here.

A short description of assay [1]: NCI Yeast Anticancer Drug Screen. Data for the rad50 strain (AID 155).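 Note: 0% = growth of vehicle-only cultures of the same strain.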 As to conditions: S. cerevisiae rad50 strain growth inhibition; at 50.0 µM; hits give high values. The essentials: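 Vehicle-treated cultures provide the reference for the growth inhibition reported for compound-exposed, repair-deficient yeast.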
The nature of assay [2]: NCI Yeast Anticancer Drug Screen. Data for the mec2-1 strain (AID 157). The settings on record: S. cerevisiae mec2-1 strain, at 50.0 µM, hits give high values. A digest of the protocol: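 mec2-1 yeast strain, carrying an alteration in DNA damage repair or cell cycle control, was exposed to compounds; growth inhibition was measured relative to vehicle-treated controls.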
The nature of assay [3]: NCI Yeast Anticancer Drug Screen. Data for the sgs1 mgt1 strain (AID 161).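 Note: 0% = growth of cultures given vehicle only.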 The settings on record: S. cerevisiae sgs1 mgt1 strain, at 50.0 µM, hits give high values. A digest of the protocol:
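Percent growth inhibition was derived by comparing compound-exposed mutant yeast with vehicle-exposed cultures. The strain carries alterations in DNA damage repair.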

Assay [4] in a line: NCI Yeast Anticancer Drug Screen. Data for the cln2 rad14 strain (AID 165).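 Note: 0% = growth equal to vehicle treated cultures.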 The settings on record: S. cerevisiae cln2 rad14 strain, at 50.0 µM, hits give high values. A digest of the protocol:
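Yeast carrying cln2 and rad14 alterations (cell cycle control and DNA damage repair) were exposed to compounds. Growth inhibition was measured against vehicle-treated controls.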

Assay [5] can be described thus: NCI Yeast Anticancer Drug Screen. Data for the bub3 strain (AID 167). The settings on record: S. cerevisiae bub3 mutant strain, at 50.0 µM, hits give high values. A digest of the protocol:
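Mutant yeast screening strain plus compound; vehicle-treated cultures serve as the 0% inhibition reference.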

The nature of assay [6]: NCI Yeast Anticancer Drug Screen. Data for the mlh1 rad18 strain (AID 175). The settings on record: S. cerevisiae mlh1 rad18 strain growth inhibition; at 50.0 µM; hits give high values. The essentials:
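Growth inhibition of the yeast strain was measured after compound exposure and expressed relative to vehicle-treated controls. The strain carries defined defects in DNA damage repair.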

The panel holds about 79,000 compounds, 15% with a hit somewhere; the sample as a whole holds those more often. A number with no mark means an inactive call. The source made the active and inactive calls. Cut-off read from the data, not from the text of the source: active = growth inhibition above about 70%; inactive = the rest.

In the case of `CC(=O)OCN(C)C=O`, the growth inhibition in assay [1] is 25.9%; in assay [2], 11.3%; in assay [3], 18.7%; in assay [4], 14.5%; in assay [5], 11.1%; in assay [6], 19.6%.

On to `CC1(C)OC2(CC1C1(C)C=CC(=O)O1)CC1C(O)(CCC34CC13C(=O)OC4c1ccoc1)O2` (stereo unspecified), for which the growth inhibition in assay [1] is 3.95%; in assay [2], -17.3%; in assay [3] it was 3.15%; in assay [4], 6.2%; in assay [5], -3.1%; in assay [6] it was 10.2%.

Turning to `O=C(/C=C/c1ccccn1)c1ccc(Cl)cc1`, the growth inhibition is 22.1% in assay [1]; 10.7% in assay [2]; 24.1% in assay [3]; 16.9% in assay [4]; 22.4% in assay [5]; 13.1% in assay [6].

Consider `CN(C=C(C#N)C#N)c1ccccc1`, for which the growth inhibition is 8.7% in assay [1]; -4.65% in assay [2]; -0.1% in assay [3]; -3.95% in assay [4]; 9.05% in assay [5]; 16.4% in assay [6].

Turning to `CC(=O)c1cc(-c2ccccn2)c(=O)n2ccccc12`, the growth inhibition in assay [1] is 26.1%; in assay [2], 15.5%; in assay [3], -19.9%; in assay [4], -0.3%; in assay [5], 5.25%; in assay [6], -4%.

On to `O=C(/C=C/c1ccccc1)Nc1ccccc1C(F)(F)F`, for which the growth inhibition is 4.45% in assay [1]; 9.05% in assay [2]; 0.7% in assay [3]; -3.7% in assay [4]; 12.6% in assay [5]; 18.2% in assay [6].

Take `Cc1cccc2c1CCC21OC(=O)c2c1cc(F)c1ccccc21` (stereo unspecified): the growth inhibition in assay [1] is -13.3%; in assay [2] it was -15.4%; in assay [3] it was -8.5%; in assay [4] it was 2.55%; in assay [5], 14.5%; in assay [6] it was 4.35%.

With `S=C(SSSC(=S)N(C1CCCCC1)C1CCCCC1)N(C1CCCCC1)C1CCCCC1`, the growth inhibition in assay [1] was 1.5%; in assay [2], 3.7%; in assay [3], 10.1%; in assay [4], 1.45%; in assay [5] it was -5.9%; in assay [6], 17.2%.

Regarding `c1csc(C2N3CCN(CC3)C(c3cccs3)N3CCN2CC3)c1` (stereo unspecified), the growth inhibition was -1.6% in assay [1]; -16.7% in assay [2]; 23.8% in assay [3]; 10.1% in assay [4]; -5.25% in assay [5]; 3.1% in assay [6].

Turning to `CCCCCCCC/C=C\CCCCCCCC(=O)NCCN1CCCCC1`, the growth inhibition in assay [1] was 99% (active); in assay [2], 99.5% (active); in assay [3], 99.6% (active); in assay [4], 97.8% (active); in assay [5] it was 99% (active); in assay [6], 99.2% (active).

As to `O=C(/C=C/c1ccccc1)[c-]1[c-][c-][c-][c-]1.[Fe].[c-]1[c-][c-][cH-][c-]1`, the growth inhibition was 10.9% in assay [1]; 11.6% in assay [2]; 9.05% in assay [3]; 8.1% in assay [4]; 13.8% in assay [5]; 13.2% in assay [6].

Take `c1ccc(-c2cc3ccccc3c(-c3ccccc3)c2-c2ccccc2)cc1`: the growth inhibition is -18.6% in assay [1]; -1.75% in assay [2]; -4.8% in assay [3]; -1.85% in assay [4]; -2.65% in assay [5]; -15.9% in assay [6].

Consider `CCNC(=S)Nc1ccc(OCC)cc1`, for which the growth inhibition in assay [1] was 14.2%; in assay [2] it was 24.3%; in assay [3], 31.4%; in assay [4], -18.1%; in assay [5], 33.9%; in assay [6] it was 16.4%.

For `CC(=O)OC(CC1(C)C(C)CCC23COC(=O)C2=CCCC31)c1ccoc1` (stereo unspecified), the growth inhibition in assay [1] is 87.3% (active); in assay [2] it was 82.2% (active); in assay [3], 85.7% (active); in assay [4], 63.5%; in assay [5] it was 81.2% (active); in assay [6] it was 82% (active).

Consider `COC1OC2COC(c3ccccc3)OC2C(OC)C1OC(=O)c1ccccc1` (stereo unspecified), for which the growth inhibition is -3.05% in assay [1]; 0.85% in assay [2]; -14.1% in assay [3]; -37.6% in assay [4]; -2.05% in assay [5]; 7.55% in assay [6].

For the compound `Cc1cc2[nH]c3ccccc3n2c(=O)c1N=Nc1ccccc1`, the growth inhibition was 3.1% in assay [1]; 4.65% in assay [2]; 9.75% in assay [3]; -14.3% in assay [4]; 7.05% in assay [5]; 15.8% in assay [6].

Turning to `COc1cc2c[n+](C)c(-c3ccc(Cl)c(Cl)c3)c(OC)c2cc1OC`, the growth inhibition in assay [1] is 56.1%; in assay [2], 8.15%; in assay [3] it was 41.5%; in assay [4] it was 31.4%; in assay [5], 14.9%; in assay [6], 41.5%.

For `C/C(CC(=O)Nc1cccc([N+](=O)[O-])c1)=N\NC(=O)CC#N`, the growth inhibition in assay [1] is -3.45%; in assay [2], -13.3%; in assay [3], 0.55%; in assay [4], 12.1%; in assay [5], -8.45%; in assay [6] it was 2.35%.

For `COc1cccc(N=N/C(=N/NC(=O)c2cc(Cl)ccc2O)c2ccc(N(CCC#N)CCC#N)cc2C)c1`, the growth inhibition in assay [1] was -18.9%; in assay [2], -16.8%; in assay [3], -18.9%; in assay [4], -18.6%; in assay [5], -17.9%; in assay [6], -47.6%.

For the compound `Cc1cc2c(cc1C)NC1=C(N2)OC(c2ccc(C3OC4=C(Nc5cc(C)c(C)cc5N4)C3=O)cc2)C1=O` (stereo unspecified), the growth inhibition was 32.2% in assay [1]; 14.8% in assay [2]; 9.95% in assay [3]; 16.5% in assay [4]; 0.75% in assay [5]; 29.6% in assay [6].

For `O=S=Nc1ccc([N+](=O)[O-])cc1Cl`, the growth inhibition is 5.7% in assay [1]; -1.15% in assay [2]; -2.9% in assay [3]; -33.6% in assay [4]; 10.7% in assay [5]; 16.6% in assay [6].
